From PubChem BioAssay
LEDGF integ inh = blockers of LEDGF/p75-dependent integrase strand transfer – biochemical, TR-FRET, high throughput, primary screen | HIV-1 integrase (with human LEDGF/p75) | TR-FRET IN-LEDGF/p75 DNA integration, Eu/Cy5 | inhibition, % at 3.7 µM | 370,000 tested, 0.64% active | AID 743269, 2014;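 active means inhibition above the screen-wide mean plus 3 SD, cut at about 13% in these data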;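 further: signal is the Cy5 over europium emission ratio at 671 and 618 nm; 0% = plate median of compound wells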
MBD2 inh = inhibitors of MBD2 binding to methylated DNA, primary screen, biochemical, TR-FRET, DNA-binding domain, human | MBD2 binding to methylated oligonucleotide | inhibition, % at 4.4 µM | 370,000 tested, 0.31% active; in the data active means inhibition above about 13%
rCAG RNA binder = binders of r(CAG) RNA repeats, primary screen, biochemical, fluorescence; 370,000 tested, 1.3% active; inhibition, % at 3 µM; r(CAG) RNA repeat, TO-PRO-1 dye displacement fluorescence;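 active means inhibition above the plate cutoff, the mean of all test compounds on that plate plus 3 SD, cut at about 35% in these data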;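 further: 0% = DMSO alone and 100% = 100 µM mitoxantrone as full dye displacement; higher means more dye released from RNA so lower well fluorescence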
UHRF1 MBD2 ctr = UHRF1 methylated DNA binding inhibitors, primary screen, counter-screen for MBD2 inhibitor project, biochemical, TR-FRET, human UHRF1, single concentration; E3 ubiquitin-protein ligase UHRF1 (Homo sapiens), Q96T88; UHRF1 binding to methylated oligo; inhibition, % at 4.4 µM; 370,000 tested, 0.75% active; AID 687016, 2013;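 further: UHRF1 SRA domain binding a hemimethylated CpG hairpin DNA probe; 0% = median of test compound wells and 100% = reference inhibitor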
ABHD5-PLIN5 inh = ABHD5-PLIN5 interaction inhibitors, primary screen, cell lysate, split luciferase complementation, luminescence; Split G. princeps luciferase complementation, 4 h; inhibition, % at 4 µM; 360,000 tested, 0.78% active;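 active means inhibition above the mean inhibition across every tested compound plus 3 SD, cut at about 22% in these data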;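 further: 0% = DMSO only wells and the 100% control is not disclosed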
PRMT1 inh = PRMT1 methyltransferase inhibitors, primary screen, biochemical, fluorescence polarization; inhibition, % at 2.79 µM; Protein arginine N-methyltransferase 1 (Homo sapiens), Q99873; 370,000 tested, 1.3% active; recombinant PRMT1, activity-based probe fluorescence polarization;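 active means inhibition above about 21% made by adding two undisclosed values, limit read from the data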
Target sequence (Q99873 whole entry, looked up): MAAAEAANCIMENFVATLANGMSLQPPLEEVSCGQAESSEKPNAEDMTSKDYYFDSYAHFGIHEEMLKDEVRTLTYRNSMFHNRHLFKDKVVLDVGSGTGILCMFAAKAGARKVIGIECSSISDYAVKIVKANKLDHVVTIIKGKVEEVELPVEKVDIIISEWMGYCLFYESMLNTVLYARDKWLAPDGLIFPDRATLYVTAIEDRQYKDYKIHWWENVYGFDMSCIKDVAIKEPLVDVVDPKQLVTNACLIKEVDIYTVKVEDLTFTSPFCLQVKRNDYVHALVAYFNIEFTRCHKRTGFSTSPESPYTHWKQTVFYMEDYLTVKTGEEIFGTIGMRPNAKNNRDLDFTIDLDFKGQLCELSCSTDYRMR
rCAG bind conf = small molecules binding CAG repeat RNA – biochemical, fluorescence, confirmation | shares compounds with rCAG RNA binder | r(CAG) RNA repeat, TO-PRO-1 dye displacement fluorescence | inhibition, % at 3 µM | 4,300 tested, 70% active;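 active means inhibition above a per-plate cutoff, the mean inhibition of sample wells plus 3 SD, cut at about 35% in these data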;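 further: loss of TO-PRO-1 fluorescence as compound displaces dye from 1x1 AA loop RNA; 0% = DMSO only wells and 100% = 100 µM mitoxantrone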
DNA CAG counter = displacement of TO-PRO-1 from CAG DNA duplex, counter-screen for rCAG RNA repeat binder project, biochemical, fluorescence, TO-PRO-1 dye, d(CAG) DNA oligo | inhibition, % at 3 µM | shares compounds with rCAG RNA binder | d(CAG) DNA oligo TO-PRO-1 dye displacement | 4,300 tested, 94% active;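 active means inhibition above its plate's cutoff, the mean test-well inhibition plus 3 SD, cut at about 4.8% in these data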;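 further: 0% = DNA dye mix with DMSO and 100% = 100 µM mitoxantrone; hits displace the dye from DNA and so lower well fluorescence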
PRMT1 inh conf = PRMT1 methyltransferase inhibitors, confirmation, biochemical, fluorescence polarization, triplicate; 3,300 tested, 42% active; inhibition, % at 2.79 µM; shares compounds with PRMT1 inh; recombinant His-PRMT1, activity-based probe fluorescence polarization;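 active means mean inhibition across replicates above the hit cutoff derived for the earlier primary screen, cut at about 22% in these data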
UHRF1 DNA bind = UHRF1 methylated DNA binding inhibitors, counter-screen for MBD2 inhibitor project, biochemical, TR-FRET, human UHRF1. 1,000 tested, 25% active. AID 720530, 2013. inhibition, % at 4.4 µM. shares compounds with MBD2 inh. UHRF1 binding to methylated oligonucleotide;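 further: UHRF1 SRA domain binding a labeled hemimethylated CpG hairpin DNA; 0% = vehicle only and 100% = reference inhibitor with vehicle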
MBD2 confirm = inhibitors of MBD2 binding to methylated DNA, confirmation, biochemical, TR-FRET, DNA-binding domain, human; shares compounds with MBD2 inh; TR-FRET MBD2-DBD binding to methylated oligonucleotide; inhibition, % at 4.4 µM; 1,000 tested, 26% active; AID 720531, 2013; in the data active means inhibition above about 14%
IN multimer up = HIV-1 IN multimer formation enhancers, counter-screen for LEDGF/p75 integration inhibitor project, biochemical, TR-FRET | shares compounds with LEDGF integ inh | AID 1053131, 2014 | activation, % at 7.7 µM | TR-FRET HIV-1 integrase multimerization | 2,000 tested, 17% active; in the data active means activation above about 8.9%
TR-FRET interf = TR-FRET optical interference artefacts, confirmation, artefact control for LEDGF/p75-dependent integration inhibitor project, biochemical, HIV-1 IN multimerization | shares compounds with LEDGF integ inh | TR-FRET optical interference counterscreen | inhibition, % at 7.7 µM | 2,000 tested, under 10 active | AID 1053135, 2014;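 active means inhibition above the mean over all tested compounds plus 3 SD, which no compound reached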;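 further: 0% = integrase with antibodies and DMSO and 100% = antibodies without integrase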
IN-LEDGF confirm = inhibitors of HIV-1 IN-LEDGF/p75 DNA integration, confirmation, biochemical, TR-FRET. shares compounds with LEDGF integ inh. TR-FRET LEDGF/p75-dependent HIV-1 integration. inhibition, % at 3.7 µM. 2,000 tested, 36% active; in the data active means inhibition above about 14%
Starred values were filed as active, the others as inactive; . = no result shown. Shown are actives, neighbours in structure and some others; about 4.1% of the full set was active somewhere. Unless noted, no stated cut-off is given here; in the data, active means inhibition above about 21%; inactive means the rest.

SMILES	LEDGF integ inh	MBD2 inh	rCAG RNA binder	UHRF1 MBD2 ctr	ABHD5-PLIN5 inh	PRMT1 inh	rCAG bind conf	DNA CAG counter	PRMT1 inh conf	UHRF1 DNA bind	MBD2 confirm	IN multimer up	TR-FRET interf	IN-LEDGF confirm
O=C(/C=C/c1ccco1)c1cccnc1	67.0*	31.2*	36.1*	84.0*	8.7	46.6*	9.6	5.2*	18.9	44.2*	19.7*	2.9	-14.7	50.9*
CN1C(=O)c2ccccc2Sc2ccc(NC(=O)N3CCCC3)cc21	-2.5	0.3	2.0	-2.8	9.2	-2.2	.	.	.	.	.	.	.	.
O=C(CCNc1cccc(F)c1)c1cc2ccccc2o1	-2.0	0.1	-0.4	-0.4	-2.3	15.6	.	.	.	.	.	.	.	.
O=C(O)c1ccc(NS(=O)(=O)c2ccc3c(c2)C2C=CCC2C(c2ccccc2F)N3)cc1 (centres undefined)	43.1*	4.1	87.8*	12.6	1.5	47.3*	61.2*	27.1*	13.0	.	.	17.2*	-61.2	32.7*
Cc1ccc(N=C2NC(=O)/C(=C/C=C/c3ccco3)S2)cc1	22.0*	0.7	58.6*	5.5	18.5	23.0*	53.9*	26.4*	.	.	.	17.3*	-61.7	57.8*
Cc1cccc(N=C2NC(=O)/C(=C/C=C/c3ccco3)S2)c1C	48.6*	17.0*	66.6*	48.0*	11.8	29.3*	64.0*	30.9*	30.8*	21.2*	9.4	9.7*	-34.8	63.3*
COc1ccc(/C=C2\SC(=S)N(CC(=O)N3CCN(C)CC3)C2=O)cc1	-2.0	-4.9	-2.2	-5.2	0.7	-4.2	.	.	.	.	.	.	.	.
Nc1nc2ccccc2[nH]1	4.3	-0.2	-1.2	1.3	7.3	2.1	.	.	.	.	.	.	.	.
